Measured values from PubChem BioAssay (NCI).
The panel holds about 79,000 compounds, 15% with a hit somewhere; the sample as a whole holds those more often. The source made the active and inactive calls. Rule as the data show it: active = growth inhibition above about 70%; inactive = the rest.

Tests used:
[1] = NCI Yeast Anticancer Drug Screen. Data for the rad50 strain (AID 155);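 also: 0% = growth of vehicle-only cultures of the same strain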; settings: S. cerevisiae rad50 strain growth inhibition, stronger effect = higher value
Procedure, shortened: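 A DNA repair-deficient yeast mutant serves as the test organism; compound-induced growth inhibition is calculated against vehicle-treated cells.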

[2] = NCI Yeast Anticancer Drug Screen. Data for the mec2-1 strain (AID 157); settings: S. cerevisiae mec2-1 strain, stronger effect = higher value
Procedure, shortened: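 Vehicle-treated cultures served as reference for growth inhibition of compound-exposed mec2-1 yeast.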

[3] = NCI Yeast Anticancer Drug Screen. Data for the sgs1 mgt1 strain (AID 161);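 also: 0% = growth of cultures given vehicle only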; settings: S. cerevisiae sgs1 mgt1 strain, stronger effect = higher value
Procedure, shortened: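 Mutant yeast exposed to compound; growth scored against vehicle-only wells.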

[4] = NCI Yeast Anticancer Drug Screen. Data for the cln2 rad14 strain (AID 165);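 also: 0% = growth equal to vehicle treated cultures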; settings: S. cerevisiae cln2 rad14 strain, stronger effect = higher value
Procedure, shortened: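 Each compound was tested on cln2 rad14 yeast. Inhibition of growth was calculated against vehicle-exposed controls.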

[5] = NCI Yeast Anticancer Drug Screen. Data for the bub3 strain (AID 167); settings: S. cerevisiae bub3 mutant strain, stronger effect = higher value
Procedure, shortened: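 Inhibition values come from growth of compound-treated mutant yeast normalised to vehicle-treated controls.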

[6] = NCI Yeast Anticancer Drug Screen. Data for the mlh1 rad18 strain (AID 175); settings: S. cerevisiae mlh1 rad18 strain growth inhibition, stronger effect = higher value
Procedure, shortened: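 Vehicle-treated cultures served as the reference for growth inhibition in a yeast strain carrying DNA damage repair alterations exposed to each compound.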

[7] = at 5.0 µM (retest, dose inferred, filed as 0.5)
[8] = at 50.0 µM (retest, dose inferred, filed as 5.0)

Measured: growth inhibition

COc1ccc(OC)c(CC(Cl)(C#N)C#N)c1
inactive: [1]; [7] 33% | [2]; [7] 48% | [3]; [7] 48% | [4]; [7] 20% | [5]; [7] 34% | [6]; [7] 61%
active: [1]; [8] 99% | [1]; at 50.0 µM 98.2% | [2]; [8] 100% | [2]; at 50.0 µM 99.8% | [3]; [8] 99% | [3]; at 50.0 µM 99.7% | [4]; [8] 99% | [4]; at 50.0 µM 99% | [5]; [8] 99% | [5]; at 50.0 µM 99.8% | [6]; [8] 99% | [6]; at 50.0 µM 99.6%

Oc1ccccc1C(=NNc1ccccc1)c1ccccc1O
inactive: [1]; [7] 40% | [2]; [7] 27% | [3]; [7] 46% | [4]; [7] 49% | [5]; [7] 42%
active: [1]; [8] 96% | [1]; at 50.0 µM 94.8% | [2]; [8] 98% | [2]; at 50.0 µM 94.8% | [3]; [8] 97% | [3]; at 50.0 µM 94.8% | [4]; [8] 97% | [4]; at 50.0 µM 95.8% | [5]; [8] 98% | [5]; at 50.0 µM 95.8% | [6]; [7] 70% | [6]; [8] 98% | [6]; at 50.0 µM 90.9%

CC(c1ccccc1)c1cc(C(C)(C)C)ccc1O (configuration not stated)
inactive: [1]; [7] -4% | [2]; [7] -25% | [3]; [7] -2% | [4]; [7] -12% | [5]; [7] -8% | [6]; [7] -19%
active: [1]; [8] 99% | [1]; at 50.0 µM 99.6% | [2]; [8] 100% | [2]; at 50.0 µM 99.8% | [3]; [8] 71% | [3]; at 50.0 µM 99.7% | [4]; [8] 100% | [4]; at 50.0 µM 99.3% | [5]; [8] 99% | [5]; at 50.0 µM 99.4% | [6]; [8] 99% | [6]; at 50.0 µM 99.3%

NCCOB(c1ccccc1)c1ccccc1
inactive: [1]; [7] 12% | [1]; at 50.0 µM 53.1% | [2]; [7] 0% | [2]; at 50.0 µM 54.2% | [3]; [7] 3% | [3]; at 50.0 µM 50.5% | [4]; [7] 8% | [5]; [7] 1% | [6]; [7] 5% | [6]; at 50.0 µM 51.3%
active: [1]; [8] 99% | [2]; [8] 99% | [3]; [8] 99% | [4]; [8] 99% | [4]; at 50.0 µM 99% | [5]; [8] 99% | [5]; at 50.0 µM 99.3% | [6]; [8] 99%

CC(=O)Oc1ccc(-c2ccccc2)cc1Br
active: [1]; [8] 99% | [1]; at 50.0 µM 93.6% | [2]; [8] 98% | [2]; at 50.0 µM 96.2% | [3]; [8] 97% | [3]; at 50.0 µM 91.5% | [4]; [8] 95% | [4]; at 50.0 µM 85.1% | [5]; [8] 98% | [5]; at 50.0 µM 94.2% | [6]; [8] 99% | [6]; at 50.0 µM 98.1%
inactive: [1]; [7] 8% | [2]; [7] -27% | [3]; [7] 6% | [4]; [7] 7% | [5]; [7] 10% | [6]; [7] 11%

CC1=C(C(=O)OCCO[N+](=O)[O-])C(c2ccccc2[N+](=O)[O-])C(C(=O)OC(C)C)=C(C)N1 (configuration not stated)
active: [1]; [8] 97% | [1]; at 50.0 µM 83.5% | [2]; [8] 97% | [2]; at 50.0 µM 87.7% | [3]; [8] 97% | [3]; at 50.0 µM 90.3% | [4]; [8] 92% | [4]; at 50.0 µM 86.9% | [5]; [8] 97% | [5]; at 50.0 µM 89.6% | [6]; [8] 97% | [6]; at 50.0 µM 85.5%
inactive: [1]; [7] 11% | [2]; [7] 22% | [3]; [7] -2% | [4]; [7] 10% | [5]; [7] -3% | [6]; [7] 19%

CC(C)C(C)(C(=O)O)C(C)C
inactive: [1]; [7] 0% | [1]; [8] 1% | [1]; at 50.0 µM 13.8% | [2]; [7] 3% | [2]; [8] 2% | [2]; at 50.0 µM 2.1% | [3]; [7] 2% | [3]; [8] 3% | [3]; at 50.0 µM 5.6% | [4]; [7] -3% | [4]; [8] 4% | [4]; at 50.0 µM 67% | [5]; [7] -1% | [5]; [8] 0% | [5]; at 50.0 µM -5.5% | [6]; [7] 1% | [6]; [8] 0% | [6]; at 50.0 µM 2.75%

Cc1cccc(C)c1NC(=O)CCc1nnc(N)n1N
inactive: [1]; [7] 17% | [1]; [8] 4% | [1]; at 50.0 µM -20.6% | [2]; [7] -1% | [2]; [8] -3% | [2]; at 50.0 µM 3.75% | [3]; [7] 7% | [3]; [8] -2% | [3]; at 50.0 µM 18.8% | [4]; [7] -6% | [4]; [8] 6% | [4]; at 50.0 µM -23.4% | [5]; [7] -3% | [5]; [8] -2% | [5]; at 50.0 µM 8.7% | [6]; [7] -3% | [6]; [8] -1% | [6]; at 50.0 µM 16.4%

Cc1ccc2c(c1)NC(=O)C(N=[N+]=[N-])(c1ccccc1)C2=O (configuration not stated)
inactive: [1]; [7] -25% | [2]; [7] -2% | [3]; [7] -1% | [4]; [7] 10% | [5]; [7] -7% | [6]; [7] -4%
active: [1]; [8] 97% | [1]; at 50.0 µM 89.8% | [2]; [8] 93% | [2]; at 50.0 µM 91.3% | [3]; [8] 97% | [3]; at 50.0 µM 90.2% | [4]; [8] 71% | [4]; at 50.0 µM 91.3% | [5]; [8] 98% | [5]; at 50.0 µM 92.3% | [6]; [8] 98% | [6]; at 50.0 µM 70.4%
